Key:
Test in all cases: PBM binding z-score (relative to random genomic background probes); higher = stronger binding; sequences stand for … in GC…GCGATTGACAGCGTAGAATGAAGG
[1] = test system: FXR:RXRa (NR concentration 270 nM, RXRa partner concentration 90 nM)
Summary of the method: (§1)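 Random background probes are the reference for binding z-scores. These scores derive from regression-normalized fluorescence on custom Agilent 4×180K protein-binding microarrays incubated 1 h with ligand-free nuclear receptor dimers. Binding was detected with antibodies against each partner (one per run).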

[2] = test system: LXRa:RXRa (NR concentration 270 nM, RXRa partner concentration 90 nM)
Summary of the method: as §1

[3] = test system: LXRa homodimer (NR concentration 270 nM)
Summary of the method: as §1

[4] = test system: LXRb:RXRa (NR concentration 270 nM, RXRa partner concentration 90 nM)
Summary of the method: as §1

[5] = test system: LXRb homodimer (NR concentration 270 nM)
Summary of the method: as §1

[6] = test system: PPARa:RXRa (NR concentration 270 nM, RXRa partner concentration 90 nM)
Summary of the method: as §1

[7] = test system: PPARg:RXRa (NR concentration 180 nM, RXRa partner concentration 90 nM)
Summary of the method: as §1

[8] = test system: PPARg:RXRa 270nM:90nM, anti-RXR (NR concentration 270 nM, RXRa partner concentration 90 nM)
Summary of the method: as §1

[9] = test system: PPARg:RXRa 30nM:10nM, anti-RXR (NR concentration 30 nM, RXRa partner concentration 10 nM)
Summary of the method: as §1

[10] = test system: PPARg:RXRa 90nM:30nM, anti-RXR (NR concentration 90 nM, RXRa partner concentration 30 nM)
Summary of the method: as §1

[11] = test system: PPARg:RXRa DBDmut IVT, anti-RXR (DBD mutation: RXRa K156A/R161A, NR concentration 270 nM, RXRa partner concentration 90 nM)
Summary of the method: as §1

[12] = test system: PPARg:RXRa IVT, anti-PPARg (NR concentration 270 nM, RXRa partner concentration 90 nM)
Summary of the method: as §1

[13] = test system: PPARg DBDmut:RXRa IVT, anti-PPARg (DBD mutation: PPARg1 K132A/R137A, NR concentration 270 nM, RXRa partner concentration 90 nM)
Summary of the method: as §1

[14] = test system: PPARg DBDmut IVT, anti-PPARg (DBD mutation: PPARg1 K132A/R137A, NR concentration 270 nM)
Summary of the method: as §1

[15] = test system: PPARg homodimer (NR concentration 180 nM)
Summary of the method: as §1

[16] = test system: PXR:RXRa (NR concentration 270 nM, RXRa partner concentration 90 nM)
Summary of the method: as §1

[17] = test system: PXR homodimer (NR concentration 270 nM)
Summary of the method: as §1

[18] = test system: RARa:RXR (NR concentration 270 nM, RXRa partner concentration 90 nM)
Summary of the method: as §1

[19] = test system: RARa homodimer (NR concentration 270 nM)
Summary of the method: as §1

[20] = test system: RARb:RXRa (NR concentration 270 nM, RXRa partner concentration 90 nM)
Summary of the method: as §1

Row | Sequence | PBM binding z-score [1] | PBM binding z-score [2] | PBM binding z-score [3] | PBM binding z-score [4] | PBM binding z-score [5] | PBM binding z-score [6] | PBM binding z-score [7] | PBM binding z-score [8] | PBM binding z-score [9] | PBM binding z-score [10] | PBM binding z-score [11] | PBM binding z-score [12] | PBM binding z-score [13] | PBM binding z-score [14] | PBM binding z-score [15] | PBM binding z-score [16] | PBM binding z-score [17] | PBM binding z-score [18] | PBM binding z-score [19] | PBM binding z-score [20]
1 | ACTATTAGTTGACTTAGGGCAACCAATACGACGC | 0.265 | 0.363 | 0.224 | 0.227 | 0.496 | 0.111 | 0.997 | 0.305 | 0.385 | 0.219 | 0.203 | 0.66 | 0.926 | 0.817 | 0.6 | 0.385 | 0.557 | 0.714 | 0.139 | 0.985
2 | AGAATGAGGTTACCACAGATCAGGGAAACGCTTG | 1.97 | 6.39 | -0.0372 | 3.08 | -0.518 | 3.53 | 2.72 | 2.65 | 1.11 | 1.73 | 3.9 | 3.38 | 1.25 | 0.385 | 1.11 | 1.05 | 0.472 | 1.98 | 0.262 | 1.99
3 | CCTAACGGGTCACTCCAGGTTATAGCATCGGAGT | 3.94 | 7.24 | 1.46 | 4.81 | 0.101 | 3.5 | 2.32 | 2.54 | 0.338 | 1.43 | 1.88 | 2.52 | -0.282 | -0.298 | 1.23 | 4.32 | 0.412 | 2.86 | 0.233 | 3.15
4 | TCGAGTAGGTTAACAATGGGGCATTCAGCTTTCT | 0.324 | 3.77 | -0.204 | 1.79 | -0.704 | 1.59 | 0.576 | 1.22 | 1.31 | 1.29 | 3.65 | 2.78 | 0.124 | 0.191 | 0.25 | 0.403 | -0.277 | 0.753 | -0.553 | 0.976
5 | TCTTGTAGATCAACAGGAGGTTAAGTAAGATCGA | 0.451 | 1.3 | 0.363 | 1.17 | -0.23 | 1.52 | -0.0593 | 1.22 | 2.44 | 1.51 | 1.56 | 0.854 | 0.235 | 0.997 | -0.29 | 0.916 | -0.272 | 1.46 | 0.0899 | 0.659
6 | AGTCAAAGTTCACTAGGTAAGGTAAGATTCAGCT | 5.15 | 4.75 | 3.2 | 3 | 1.19 | 4.4 | 6.73 | 5.99 | 3.11 | 5.44 | 1.79 | 4.24 | 1.06 | 0.795 | 2.55 | 3.83 | 2.61 | 3.3 | 1.36 | 4.8
